# Measured values: PubChem BioAssay (NCATS)
# Results filed as inconclusive are left out. Active and inactive are the calls of the source. The call rests on the fitted dose curve; in most records, active means well fitted inhibition curve with a large enough effect; inconclusive means small, poorly fitted or top-dose-only effect; inactive means flat fitted curve, though single readings scatter.
# Test system: CP192
# Assay: qHTS profiling for inhibitors of Plasmodium falciparum proliferation (AID 504749);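 further: 0% = DMSO vehicle and full inhibition = artemisinin control; nearly all actives have a fitted effect of over 60% in size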
# Settings: P. falciparum in erythrocytes, SYBR Green DNA, 72 h; series mostly up to 28.7 µM; activity, negative = inhibition: at the top concentration
# Summary of the method: (§1)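 Three-day growth assay of blood-stage parasites in erythrocytes (0.3% parasitemia, 2.5% hematocrit) at 37 C, 5% CO2, quantified by SYBR Green DNA staining after overnight detergent lysis.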
Structure (SMILES),"activity, negative = inhibition",Potency
O=C1OC(OC(=O)c2cccnc2Nc2cccc(C(F)(F)F)c2)c2ccccc21 (stereo unspecified),6.21% (inactive),
O=c1cc[nH]c(=S)[nH]1,2.07% (inactive),
Nc1ncnc2c1ncn2[C@@H]1O[C@H](CO)[C@@H](O)[C@H]1O,-2% (inactive),
O=c1cc[nH]c(=O)[nH]1,-3.79% (inactive),
CC(=O)Nc1ccc(/C=N/NC(N)=S)cc1,,inactive
CCn1cc(C(=O)O)c(=O)c2cnc(N3CCNCC3)nc21,-7.75% [at 12.8 µM] (inactive),
CC1(C)OC(=O)NC1=O,9.15% (inactive),
CC1=C(/C=C/C(C)=C/C=C/C(C)=C/C(=O)O)C(C)(C)CCC1,1.72% (inactive),
COc1cc(C)c(Cc2cnc(N)nc2N)cc1OC,-3.32% (inactive),
Oc1cccc(O)c1,-2.29% (inactive),
CC(=O)CCC(=O)O,1.73% (inactive),
O=C(O)c1ccccc1-c1ccc(C(F)(F)F)cc1,-1.52% (inactive),
O=C(O)CN1C(=O)c2cccc3cccc(c23)C1=O,-0.403% (inactive),
Cc1ncc(COP(=O)(O)O)c(C=O)c1O,-1.14% (inactive),
Cc1cc(O)cc2c1O[C@](C)(CCC[C@H](C)CCC[C@H](C)CCCC(C)C)CC2,-2.13% (inactive),
Cc1cc(C(C#N)c2ccc(Cl)cc2)c(Cl)cc1NC(=O)c1cc(I)cc(I)c1O (stereo unspecified),-0.985% (inactive),

Structure (SMILES),"activity, negative = inhibition",Potency
CC(C)(C)C(=O)NCCCC(=O)O,-18% (inactive),
Cc1ccc(C(C)C)cc2c(C)ccc1-2,-0.584% (inactive),
Nc1ccc(S(=O)(=O)Nc2nccs2)cc1,-0.387% (inactive),
NC(=O)NNc1ccccc1,,inactive
C[C@H]1O[C@@H](n2cc(F)c(=O)[nH]c2=O)[C@H](O)[C@@H]1O,-23.4% (inactive),
COc1ccccc1O,-3.09% (inactive),
Cc1cccc(Nc2cc(Cl)nc(SCC(=O)O)n2)c1C,-7.01% (inactive),
Nc1ccc(S(=O)(=O)Nc2ccccc2)cc1,-0.0026% (inactive),
CC(=O)NC(Cc1ccccc1)C(=O)O (stereo unspecified),3.7% (inactive),
NS(=O)(=O)c1cc2c(cc1Cl)NC(CSCc1ccccc1)=NS2(=O)=O,-14.1% [at 12.8 µM] (inactive),
CCCCCCCCCCCCCCCCCCOCC(O)CO (stereo unspecified),-4.77% (inactive),
O=C(O)c1ccccn1,3.4% (inactive),
O=C(O)CC(O)C(=O)O (stereo unspecified),-7.28% (inactive),
CC1=C(CC(=O)O)c2cc(F)ccc2/C1=C\c1ccc(S(C)=O)cc1 (stereo unspecified),2.7% (inactive),
COC(=O)C1=C(C)NC(C)=C(C(=O)OC)C1c1ccccc1[N+](=O)[O-],1% (inactive),
O=C1O[C@H]([C@@H](O)CO)C(O)=C1O,1.3% (inactive),

# Test system: CP194
# Assay: as above
# Settings: P. falciparum in erythrocytes, SYBR Green DNA, 72 h; series mostly up to 28.7 µM; activity, negative = inhibition: at the top concentration
# Summary of the method: as §1
Structure (SMILES),"activity, negative = inhibition",Potency
O=C1OC(OC(=O)c2cccnc2Nc2cccc(C(F)(F)F)c2)c2ccccc21 (stereo unspecified),7.11% (inactive),
O=c1cc[nH]c(=S)[nH]1,0.645% (inactive),
Nc1ncnc2c1ncn2[C@@H]1O[C@H](CO)[C@@H](O)[C@H]1O,-2.2% (inactive),
O=c1cc[nH]c(=O)[nH]1,-0.77% (inactive),
CC(=O)Nc1ccc(/C=N/NC(N)=S)cc1,,inactive
CCn1cc(C(=O)O)c(=O)c2cnc(N3CCNCC3)nc21,1.99% [at 12.8 µM] (inactive),
CC1(C)OC(=O)NC1=O,2.12% (inactive),
CC1=C(/C=C/C(C)=C/C=C/C(C)=C/C(=O)O)C(C)(C)CCC1,-4.3% (inactive),
COc1cc(C)c(Cc2cnc(N)nc2N)cc1OC,-2.57% (inactive),
Oc1cccc(O)c1,-0.78% (inactive),
CC(=O)CCC(=O)O,-0.803% (inactive),
O=C(O)c1ccccc1-c1ccc(C(F)(F)F)cc1,2.98% (inactive),
O=C(O)CN1C(=O)c2cccc3cccc(c23)C1=O,-0.435% (inactive),
Cc1ncc(COP(=O)(O)O)c(C=O)c1O,0.213% (inactive),
Cc1cc(O)cc2c1O[C@](C)(CCC[C@H](C)CCC[C@H](C)CCCC(C)C)CC2,0.586% (inactive),
Cc1cc(C(C#N)c2ccc(Cl)cc2)c(Cl)cc1NC(=O)c1cc(I)cc(I)c1O (stereo unspecified),-15% (inactive),

Structure (SMILES),"activity, negative = inhibition",Potency
CC(C)(C)C(=O)NCCCC(=O)O,2.05% (inactive),
Cc1ccc(C(C)C)cc2c(C)ccc1-2,-8.9% (inactive),
Nc1ccc(S(=O)(=O)Nc2nccs2)cc1,-2.08% (inactive),
NC(=O)NNc1ccccc1,,inactive
C[C@H]1O[C@@H](n2cc(F)c(=O)[nH]c2=O)[C@H](O)[C@@H]1O,1.61% (inactive),
COc1ccccc1O,-5.31% (inactive),
Cc1cccc(Nc2cc(Cl)nc(SCC(=O)O)n2)c1C,0.828% (inactive),
Nc1ccc(S(=O)(=O)Nc2ccccc2)cc1,-0.317% (inactive),
CC(=O)NC(Cc1ccccc1)C(=O)O (stereo unspecified),1.44% (inactive),
NS(=O)(=O)c1cc2c(cc1Cl)NC(CSCc1ccccc1)=NS2(=O)=O,-9.07% [at 12.8 µM] (inactive),
CCCCCCCCCCCCCCCCCCOCC(O)CO (stereo unspecified),-7.68% (inactive),
O=C(O)c1ccccn1,2.12% (inactive),
O=C(O)CC(O)C(=O)O (stereo unspecified),-1.63% (inactive),
CC1=C(CC(=O)O)c2cc(F)ccc2/C1=C\c1ccc(S(C)=O)cc1 (stereo unspecified),4.58% (inactive),
COC(=O)C1=C(C)NC(C)=C(C(=O)OC)C1c1ccccc1[N+](=O)[O-],-14.7% (inactive),
O=C1O[C@H]([C@@H](O)CO)C(O)=C1O,2.93% (inactive),

# Test system: CP201
# Assay: as above
# Settings: P. falciparum in erythrocytes, SYBR Green DNA, 72 h; series mostly up to 28.7 µM; activity, negative = inhibition: at the top concentration
# Summary of the method: as §1
Structure (SMILES),"activity, negative = inhibition",Potency
O=C1OC(OC(=O)c2cccnc2Nc2cccc(C(F)(F)F)c2)c2ccccc21 (stereo unspecified),-1.65% (inactive),
O=c1cc[nH]c(=S)[nH]1,0.982% (inactive),
Nc1ncnc2c1ncn2[C@@H]1O[C@H](CO)[C@@H](O)[C@H]1O,-3.68% (inactive),
O=c1cc[nH]c(=O)[nH]1,2.84% (inactive),
CC(=O)Nc1ccc(/C=N/NC(N)=S)cc1,,inactive
CCn1cc(C(=O)O)c(=O)c2cnc(N3CCNCC3)nc21,-8.03% [at 12.8 µM] (inactive),
CC1(C)OC(=O)NC1=O,-5.55% (inactive),
CC1=C(/C=C/C(C)=C/C=C/C(C)=C/C(=O)O)C(C)(C)CCC1,-0.514% (inactive),
COc1cc(C)c(Cc2cnc(N)nc2N)cc1OC,-3.26% (inactive),
Oc1cccc(O)c1,0.626% (inactive),
CC(=O)CCC(=O)O,0.7% (inactive),
O=C(O)c1ccccc1-c1ccc(C(F)(F)F)cc1,1.43% (inactive),
O=C(O)CN1C(=O)c2cccc3cccc(c23)C1=O,0.38% (inactive),
Cc1ncc(COP(=O)(O)O)c(C=O)c1O,-6.83% (inactive),
Cc1cc(O)cc2c1O[C@](C)(CCC[C@H](C)CCC[C@H](C)CCCC(C)C)CC2,3.14% (inactive),
Cc1cc(C(C#N)c2ccc(Cl)cc2)c(Cl)cc1NC(=O)c1cc(I)cc(I)c1O (stereo unspecified),-4.65% (inactive),

Structure (SMILES),"activity, negative = inhibition",Potency
CC(C)(C)C(=O)NCCCC(=O)O,1.61% (inactive),
Cc1ccc(C(C)C)cc2c(C)ccc1-2,-6.71% (inactive),
Nc1ccc(S(=O)(=O)Nc2nccs2)cc1,-9.71% (inactive),
NC(=O)NNc1ccccc1,,inactive
C[C@H]1O[C@@H](n2cc(F)c(=O)[nH]c2=O)[C@H](O)[C@@H]1O,5.22% (inactive),
COc1ccccc1O,0.797% (inactive),
Cc1cccc(Nc2cc(Cl)nc(SCC(=O)O)n2)c1C,1.04% (inactive),
Nc1ccc(S(=O)(=O)Nc2ccccc2)cc1,2.11% (inactive),
CC(=O)NC(Cc1ccccc1)C(=O)O (stereo unspecified),-0.788% (inactive),
NS(=O)(=O)c1cc2c(cc1Cl)NC(CSCc1ccccc1)=NS2(=O)=O,-7.62% [at 12.8 µM] (inactive),
CCCCCCCCCCCCCCCCCCOCC(O)CO (stereo unspecified),1.21% (inactive),
O=C(O)c1ccccn1,1.43% (inactive),
O=C(O)CC(O)C(=O)O (stereo unspecified),-0.874% (inactive),
CC1=C(CC(=O)O)c2cc(F)ccc2/C1=C\c1ccc(S(C)=O)cc1 (stereo unspecified),5.44% (inactive),
COC(=O)C1=C(C)NC(C)=C(C(=O)OC)C1c1ccccc1[N+](=O)[O-],-0.75% (inactive),
O=C1O[C@H]([C@@H](O)CO)C(O)=C1O,1.73% (inactive),
